Some compounds were tested as several samples or in several runs, with calls that do not always agree. Active and inactive are the calls of the source. The calls were made as follows: active = hit-call score of the fitted dose curve at least 0.9, where 1 is the maximum; inactive = score below 0.9.

By AC50 is commonly meant the midpoint of the concentration-response curve, whichever way the signal moves.

A short description of this test: CEETOX_H295R_ESTRONE: CeeTox H295R High-throughput Steroidogenesis Assay for Estrone (AID 2283441).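 Also: estrone secreted into medium measured by LC-MS/MS after dansyl derivatization.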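 As to AC50: human adrenal H295R cells prestimulated with forskolin for two days.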 The settings on record: actives raise or lower the signal. On the procedure:
CEETOX_H295R is a cell-based, multiplexed-readout assay that uses H295R, a human adrenal gland cell line, with measurements taken at 48 hours after chemical dosing in a 96-well plate.CEETOX_H295R_ESTRONE is one of 23 assay component(s) measured or calculated from the CEETOX_H295R assay. It is designed to make measurements of hormone induction, a form of inducible reporter, as detected with absorbance signals by HPLC-MS-MS technology.Data from the assay component CEETOX_H295R_ESTRONE was analyzed into 1 assay endpoint. This assay endpoint, CEETOX_H295R_ESTRONE, was analyzed with bidirectional fitting relative to DMSO as the negative control and baseline of activity. Using a type of inducible reporter, gain or loss-of-signal activity using HPLC-MS-MS was used to understand synthesis of Estrone in H295R cell line at 48hr of chemical exposure. To generalize the intended target to other relatable targets, this assay endpoint is annotated to the steroid hormone intended target family, where the subfamily is estrogens.
Cell culture and media preparation procedures were conducted in accordance with OECD Test No. 456 guidelines, with minor modifications. H295R cells (ATCC CRL-2128) were expanded for 5 passages and frozen in batches in liquid nitrogen. Prior to the steroidogenesis assay, H295R cells were thawed and passed at least 4 times. The maximum passage was 10. […] After seeding cells into 96-well plates at 50-60% confluency, cells were allowed to adhere overnight. Prior to chemical testing, culture medium was replaced with 175 uL medium containing 10 uM forskolin to stimulate steroidogenesis for 48 hours. Following prestimulation, forskolin medium was replaced with medium containing test chemical solubilized in DMSO (ensuring a final concentration of 0.1% DMSO). Test chemicals were incubated for 48 hours, then the medium was removed and split into 2 vials containing approximately 75uL each, and stored at -80 C prior to hormone analysis. For steroid quantification, media samples were shipped to OpAns, LLC (Durham, NC) on dry ice, and samples were thawed to room temperature prior to liquid-liquid extraction. Steroid hormones were extracted from media samples using methyl tertbutyl ether (MTBE). An extra derivatization with dansyl chloride was included for estrogen (estrone and estradiol) detection only. Steroid hormones were separated by HPLC, eluted using a reverse phase C18 gradient with electrospray positive ionization, followed by quantification by tandem mass spectrometry (MS/MS). Data were acquired on a MassHunter Workstation Acquisition version B03.01 (Agilent Technologies, Inc.) and processed using MassHunter Quantitative Analysis for QQQ. Accuracy was determined for each hormone analyte from 3 standards to determine upper and lower limits of quantification (ULOQ and LLOQ, respectively) using a 7-point standard curve. Precision and accuracy of the extraction and quantification methods were calculated as the percent relative standard deviation (%RSD) of the spiked standards and percent spiked standard recovered, respectively. The goal was to achieve 100% accuracy (i.e., recover all spiked-in standard at quantification with minimal loss during run time) and good precision (i.e., have %RSD <15% to ensure reproducibility). Test medium was removed following chemical exposure, and cell viability was evaluated in the same wells by MTT. MTT procedures were as follows: after removal of test medium, 500 uL of 0.5 mg/ml of 3-[4,5-dimethylthiazol-2-y]2,5-diphenyltetrazoliumbromide solution was added to the cells. Following a 4-hour incubation at 37 C and 5% CO2 to allow formazan-crystal formation, the MTT solution was removed and blue formazan salt crystals were solubilized using 500uL anhydrous isopropanol with shaking for 20 minutes. Absorbance was read at 570 and 650nm using a Packard Fusion microplate reader. Background correction of absorbance units was used to determine percent change relative to controls. […] […]
As to `CCOC(=O)C(Cl)Cc1cc(-n2nc(C)n(C(F)F)c2=O)c(F)cc1Cl` (configuration not stated), the result was inactive.
Consider `CCOc1cc(Oc2ccc(C(F)(F)F)cc2Cl)ccc1[N+](=O)[O-]`, for which the AC50 is 3.32 µM (active).
With `N#CC(CCc1ccc(Cl)cc1)(Cn1cncn1)c1ccccc1` (configuration not stated), the outcome was inactive.
The same measure, in the same setting: then `CCCCNC(=O)n1c(NC(=O)OC)nc2ccccc21`, with “inactive”; and `Cc1c(F)c(F)c(COC(=O)C2C(/C=C(\Cl)C(F)(F)F)C2(C)C)c(F)c1F` (configuration not stated), with “inactive”.
As to `CCOP(=S)(OCC)SCn1c(=O)oc2cc(Cl)ccc21`, the AC50 is 1.62 µM (active).
For `COc1nc(NC(C)C)nc(NC(C)C)n1`, the half-maximal activity concentration (AC50) is 3.8 µM (active).
In the case of `COP(=S)(OC)Oc1nc(Cl)c(Cl)cc1Cl`, the compound was called inactive.
With `CCNc1nc(Cl)nc(NC(C)C)n1`, the AC50 is 1.35 µM (active).
Consider `CC(C)Oc1cc(-n2nc(C(C)(C)C)oc2=O)c(Cl)cc1Cl`, for which the outcome was inactive.
The same measure, in the same setting: then `C=CC1(C)OC(=O)N(c2cc(Cl)cc(Cl)c2)C1=O` (configuration not stated), with “inactive”; and `CC1=C(C(=O)Nc2ccccc2)SCCO1`, with “inactive”.
On the same count and under the same terms, the value for `CNC(=S)S` was “inactive”; that for `CC1COC(Cn2cncn2)(c2ccc(Oc3ccc(Cl)cc3)cc2Cl)O1` (configuration not stated) was “inactive”.
With `Oc1ccccc1-c1ccccc1`, the result was inactive and the AC50 is 50 µM (active).
Take `CCNc1nc(Cl)nc(NCC)n1`: the AC50 was 8.07 µM (active).

Values taken from PubChem BioAssay (EPA / NIEHS).
